In the library only some 12% were active in any assay of this set; here they are far more common.
CHOP inhibitor: inhibitors of CHOP induction in ER stress response; inhibition, % at 10 µM; actives 3.8% (n = 220,000); CHO-K1 CHOP-promoter luciferase, tunicamycin-induced, 15-18 h;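 active means compounds that reduced the stress-induced luciferase reporter signal by more than about 70% of percent inhibition, limit read from the data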;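 further: 0% = tunicamycin plus vehicle and 100% = wells without tunicamycin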
L major viab: reduces viability of Leishmania major promastigotes | resazurin fluorescence viability | inhibition, % at 10 µM | actives 9% (n = 200,000) | AID 1063; in the data active means inhibition above about 50%;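 further: promastigotes grown with compound for 44 hours at 28 °C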
WT yeast gro inh: growth inhibition of WT yeast, mitochondrial fusion screen; mitochondrial fusion phenotypic screen, WT strain; inhibition, % at 10 µM; actives 2.1% (n = 190,000); in the data active means inhibition above about 58%; tested in S. cerevisiae
Arbovirus inh: blocks arbovirus infection | arbovirus infection cell-based antiviral screen | AID 1251 | actives 0.37% (n = 200,000) | inhibition, % at 10 µM; in the data active means inhibition above about 30%
Active calls of the source: *; x = no result given.

SMILES | CHOP inhibitor | L major viab | WT yeast gro inh | Arbovirus inh
COc1ccccc1N1CCN(C(=O)CCc2c[nH]c3ccccc23)CC1 | 23 | 21 | 12 | -4
Cn1ncc([N+](=O)[O-])c1C(=O)N1CCOCC1 | -28 | -5 | 17 | -2
CC(C)OC(=O)CSc1nc(Cc2ccccc2)nc2ccccc12 | 75* | 13 | 14 | 4
CCN(Cc1ccccc1)C(=O)c1nn(-c2ccc(OC)cc2)c(=O)c2c1c1ccccc1n2C | 13 | 50* | 11 | -19
O=C(CSc1cccc(C(F)(F)F)c1)Nc1ccc(Cl)cc1Cl | 83* | -5 | -4 | -3
CCS(=O)(=O)N1CCN(Cc2ccccc2OC)CC1 | 50 | 60* | -28 | -1
CSc1ccc(CNc2ccccn2)cc1 | -2 | 12 | 7 | 1
O=C(c1ccc(-c2ccc(Cl)cc2)o1)N1CCN(c2ccc([N+](=O)[O-])cc2Cl)CC1 | 51 | 31 | 17 | 7
COC(=O)CCC(=O)NC(=S)Nc1ccccc1F | 2 | -6 | 7 | 4
O=C1Nc2ccccc2/C1=N\N=C\C1=C(N2CCOCC2)C(=C\c2ccccc2)/CC1 | 65 | 27 | 61* | -39
CC1=NNC(=O)/C1=C\c1cn(-c2ccccc2)nc1-c1cccs1 | 110* | 100* | 85 | -32
Cc1c(C(=O)NN2CCCCC2)nn(-c2ccc(Cl)cc2Cl)c1-c1ccc(I)cc1 | -17 | x | 81* | -19
S=C(NCCN1CCOCC1)Nc1ccc(Cl)cc1Cl | 46 | 96* | -24 | -2
CCOC(=O)C1(CCCc2ccccc2)CCN(Cc2cnn(C)c2)CC1 | 27 | 77* | 9 | -15
O=C(CSCc1ccccc1)Nc1ccc(S(=O)(=O)N2CCOCC2)cc1 | 4 | 0 | 2 | 10
CN(Cc1ccccc1)c1ccc(N2C(=O)CCCC2=O)cc1[N+](=O)[O-] | 34 | 81* | 1 | -3
CC(C)CN(C)C(=O)CCc1nnc(Cc2ccc(-c3ccccc3)cc2)o1 | 15 | 4 | 19 | 6
O=C(NCC1CCCN(Cc2cccc(C(F)(F)F)c2)C1)c1ccc(F)cc1 (centres undefined) | 26 | 80* | 9 | 2
CCCCCCCn1c2c(c(=N)c3c1CCC3)CCCC2 | 62 | 100* | 79 | -17
Cc1[nH]c2ccccc2c1CCNC(=O)c1ccc2c(c1[N+](=O)[O-])C(=O)c1ccccc1C2=O | 1 | 95* | 2 | -10
COc1ccc(OC)c(S(=O)(=O)NCCc2ccccc2)c1 | 27 | -5 | 7 | 7
O=C(Nc1ccccc1C(=O)OCC(=O)c1c[nH]c2ccccc12)c1ccco1 | 65 | 12 | 5 | 3
Cc1ccc(S(=O)(=O)Nc2ccc(NC(=O)c3cccnc3)cc2)cc1 | 4 | 5 | -1 | 0
Cc1cc(C)nc(-n2nc(C)cc2NC(=O)CN2CCc3ccccc3C2)n1 | 15 | 54* | 2 | -13
O=C(Nc1cccc(NC(=O)c2ccco2)c1)c1ccc2c(c1)OCO2 | 62 | 81* | -9 | 0
SMILES | CHOP inhibitor | L major viab | WT yeast gro inh | Arbovirus inh
O=C(CN(Cc1ccc(F)cc1)C(=O)C1CSC(=O)C1)NC1CCCCC1 (centres undefined) | -10 | 98* | -1 | 6
COC(=O)c1ccc(C(=O)OC)c(NC(=O)COC(=O)CC2CC3CCC2C3)c1 (centres undefined) | -23 | -2 | 14 | 2
Cc1cc(-c2ccc(N3CCOCC3)cc2)nc2ccccc12 | -28 | 46 | 3 | -5
O=C(CNC(=O)c1ccccc1Cl)N/N=C/c1ccc([N+](=O)[O-])s1 | -42 | 99* | -21 | -15
COC(=O)c1c(NC(=O)c2ccccc2[N+](=O)[O-])sc2c1CC(C)(C)NC2(C)C | -31 | 96* | 16 | 5
CC(C)C(NS(=O)(=O)c1cccc2nsnc12)C(=O)Nc1nccs1 (centres undefined) | -6 | x | x | x
O=C(NCCc1ccccc1)c1ccc2nc(-c3ccco3)c(-c3ccco3)nc2c1 | -18 | 72* | 26 | 1
Cc1ccc(S(=O)(=O)N2CCC(=O)N(CCOCc3cccc(C(F)(F)F)c3)CC2)cc1 | 79* | 8 | 7 | -9
Cc1c(C(=O)N2CCN(c3ccc(C(F)(F)F)cn3)CC2)oc2ccccc12 | 55 | -10 | 71* | 5
O=c1c(-c2n[nH]c(=S)o2)cccn1Cc1ccccc1 | 3 | 2 | -4 | 3
CCOc1ccc(NC(=O)c2ccccc2NS(=O)(=O)c2ccc(F)cc2)c([N+](=O)[O-])c1 | -18 | 71* | 5 | 18
Cc1cc2ccccn2c1C(=O)Nc1ccccc1 | 18 | -3 | 1 | -1
C/C(=N\NC(N)=S)C1(C)CC2(CC(C)(C)OC2=O)C(=O)O1 (centres undefined) | -3 | x | x | x
O=C(c1cccs1)N1CCC(N2CCN(c3ccccc3)CC2)CC1 | -21 | 86* | -11 | -1
CC1CCCC(NC(=O)NC(=O)CCl)C1C (centres undefined) | 25 | 99* | -12 | 5
